Data as given in PubChem BioAssay (NCI).
The panel holds about 83,000 compounds, 20% with a hit somewhere; the sample as a whole holds those more often.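 Testing used 96-well plates and a 48-hour single-concentration exposure. Example: -40 means 40% of the starting cells died.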 Values without a mark were called inactive. The source made the active and inactive calls. Where a SMILES comes first, the peptide text is derived from it. Bridges are numbered along the chain shown (N, C = ends). [ ]: non-standard residue; d: D form. The star is where a group is joined. ξ: configuration not given here. ξNMePhe(4-NMe2) = CNC(Cc1ccc(N(C)C)cc1)C(=O)O; Picolinoyl(3-OH) = O=C(c1ncccc1O)*; ξPip(4-oxo) = O=C1CCNC(C(=O)O)C1; Phg = N[CH](C(=O)O)c1ccccc1; Abu = CC[CH](N)C(=O)O

Tested on: MCF7 breast
Assay: NCI-60 one-dose screen, 48 h (100 = growth as untreated, 0 = no growth, -100 = all killed)
Conditions: 10 µM unless noted
Description: Growth inhibition of the MCF7 human tumor cell line is measured as a screen for anti-cancer activity. Cells are grown in 96 well plates and exposed to the test compound for 48 hours. Compounds are tested at a single concentration, which is 10^-5 M for most compounds. The reported endpoint is percent growth (GI% or GIPRCNT), where numbers from 0 - 100% represent growth inhibition, and numbers from -100% - 0 represent cell death. For example, a value of 40 represents 60% growth inhibition. A value of 0 means no net growth occurred over the course of the experiment. A value of -40 indicates 40% of cells at the beginning of the experiment died by the end of the experiment. A value of -100 means all cells are dead at the end of the experiment.
NCI-60 Human Tumor Cell Lines Screen was performed using the standard one-dose NCI protocol, which is described in more detail at https://dtp.cancer.gov/discovery_development/nci-60/default.htm.
Compounds with GIPRCNT values below 10 were considered active. Activity score was based on GIPRCNT using the following formula: […]
Score is 0 for GIPRCNT values of 100 or above, 50 for GIPRCNT values of 0, and 100 for GIPRCNT values of -100.

| Compound | growth |
| --- | --- |
| Cc1ccc(S(=O)(=O)O)c(C)c1 | 95.3% |
| CCN(CC)c1ccc2nc3ccc(=[N+](CC)CC)cc-3oc2c1 | -34.9% (active) |
| CCNc1nc2c(cnn2C)c(=O)[nH]1 | 100% |
| COc1cc(C(=O)N/N=C/c2cccc([N+](=O)[O-])c2)cc(OC)c1OC | 23.9% |
| CCCCC1C(=O)N(c2ccccc2)N(c2ccccc2)C1=O | 115% |
| CCOC(=O)C(C#N)Cc1ccccc1 (stereo not given) | 103% |
| CC(=O)OCC(=O)[C@@]1(O)CC[C@H]2[C@@H]3CC[C@@H]4C[C@H](O)CC[C@]4(C)[C@H]3C(=O)C[C@@]21C | 108% |
| [O-][N+](=Nc1cccc(Cl)c1)c1cccc(Cl)c1 | 27.6% |
| CC1=NN(c2ccccc2)C(=O)/C1=C\N1CC(=O)NC1=S | 103% |
| COc1ccc(OC)c(/C=C2\CCc3ccccc3C2=O)c1 | 12.1% |
| Cc1cc(O)ccc1O | 94.7% |
| CC[N+](C)(CC)CCO | 103% |
| CCC1NC(=O)C(NC(=O)c2ncccc2O)C(C)OC(=O)C(c2ccccc2)NC(=O)C2CC(=O)CCN2C(=O)C(Cc2ccc(N(C)C)cc2)N(C)C(=O)C2CCCN2C1=O (stereo not given) (tested in a mixture with another compound) ({Picolinoyl(3-OH)}-T[Abu]P[ξNMePhe(4-NMe2)][ξPip(4-oxo)][Phg]; ester 1-C; configuration not given here) | 46.5% |
| N#Cc1ccc(OC(=O)Nc2ccc(Cl)c(Cl)c2)cc1 | 44.5% |
| CCC(C)(C)C1CCC(O)CC1 (stereo not given) | 104% |
| O=C(O)CCC(=O)OC(C1CO1)C(OC(=O)CCC(=O)O)C1CO1 (stereo not given) | 90.6% |
| O=C(NCO)c1ccccc1 | 101% |
| O=C(CCl)N1CCN(C/C=C/c2ccccc2)CC1 | 62.1% |
| Cc1ccc(/C=C2\SC(=S)N(c3ccc(F)cc3)C2=O)o1 | 71.1% |
| O=c1[nH]c(O)c(/C=C2/C=Nc3ccccc32)[nH]1 | 56.3% |

| Compound | growth |
| --- | --- |
| CC(C)C1CCCCC1O (stereo not given) | 107% |
| COc1ccc2c(c1)CCc1c-2n[nH]c1-c1[nH]nc2c1CCc1cc(OC)ccc1-2 | 12.6% |
| CCOC(=O)c1cc(/C=C/c2ccc(Cl)cc2Cl)on1 | 0.711% (active) |
| CNC(=S)NC(C)(C)C | 97.4% |
| O=c1cc(-c2ccccc2)oc2c1ccc1ccccc12 | 67.3% |
| NC(=O)NC(=O)c1ccc(Cl)cc1 | 95.4% |
| CC(=O)Cc1cc(-c2cc(CC(C)=O)[nH]n2)n[nH]1 | 93.2% |
| CCCCCCCCCCCCCC(=O)Oc1ccc[nH]c1=O | 95.8% |
| OCc1ccc(-c2ccc(-c3ccc(CO)s3)o2)s1 | 9.78% (active) |
| C=C[Si](OC(C)=O)(OC(C)=O)OC(C)=O | 92.9% |
| COC(=O)Nc1cccc(Cl)c1OC | 104% |
| CCCCC(=O)c1ccc(OC)cc1 | 97.6% |
| OCC1OC(OC2C(O)C(CO)OC2(CO)OC2OC(CO)C(O)C(O)C2O)C(O)C(O)C1O (stereo not given) | 95% |
| COCCOCCCl | 100% |
| CCOC(=O)Nc1nn[nH]n1 | 103% |
| O=C(CCNNC(=O)c1ccncc1)NCc1ccccc1 | 89.9% |
| CN(C)c1nc2c([nH]1)c(=O)n(C)c(=O)n2C | 106% |
| C=CC[N+](C)(C)C | 101% |
| C=CC(O)CCC (stereo not given) | 95.3% |
| O=C(CC(=O)c1ccccc1O)c1ccccc1 | 76.4% |
